This is an account of results in PubChem BioAssay.

Assay [1] in a line: anti-His antibody binders, primary screen, artefact control for SMM control protein annotation, biochemical, small-molecule microarray, 635 nm fluorescence (AID 1128).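 Further: score merges feature fluorescence with signal-to-noise for each printed compound spot.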 The note with it: anti-His Alexa647 antibody binding, higher = more signal.
Assay [2] has as its system Human papillomavirus type 1a E7 protein (residues 1-88). The assay can be described thus: HPV1a E7 small-molecule binders, primary screen, biochemical, small-molecule microarray, residues 1-88, 635 nm (AID 1129). The following applies: small-molecule microarray binding, fluorescence 635 nm; higher = more signal.
The target in assay [3] is Focal adhesion kinase 1 (Homo sapiens) (UniProt Q05397). The assay can be described thus: small-molecule microarray binders of FAK, primary screen, biochemical, 635/667 nm fluorescence, BSA, DTT (AID 1130).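 Further: composite of spot emission at 667 nm and signal to noise over triplicate slides.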 The following applies: PTK2 binding, 635 nm fluorescence, higher = more signal.
Focal adhesion kinase 1 (Homo sapiens), sequence (Q05397 whole entry, looked up): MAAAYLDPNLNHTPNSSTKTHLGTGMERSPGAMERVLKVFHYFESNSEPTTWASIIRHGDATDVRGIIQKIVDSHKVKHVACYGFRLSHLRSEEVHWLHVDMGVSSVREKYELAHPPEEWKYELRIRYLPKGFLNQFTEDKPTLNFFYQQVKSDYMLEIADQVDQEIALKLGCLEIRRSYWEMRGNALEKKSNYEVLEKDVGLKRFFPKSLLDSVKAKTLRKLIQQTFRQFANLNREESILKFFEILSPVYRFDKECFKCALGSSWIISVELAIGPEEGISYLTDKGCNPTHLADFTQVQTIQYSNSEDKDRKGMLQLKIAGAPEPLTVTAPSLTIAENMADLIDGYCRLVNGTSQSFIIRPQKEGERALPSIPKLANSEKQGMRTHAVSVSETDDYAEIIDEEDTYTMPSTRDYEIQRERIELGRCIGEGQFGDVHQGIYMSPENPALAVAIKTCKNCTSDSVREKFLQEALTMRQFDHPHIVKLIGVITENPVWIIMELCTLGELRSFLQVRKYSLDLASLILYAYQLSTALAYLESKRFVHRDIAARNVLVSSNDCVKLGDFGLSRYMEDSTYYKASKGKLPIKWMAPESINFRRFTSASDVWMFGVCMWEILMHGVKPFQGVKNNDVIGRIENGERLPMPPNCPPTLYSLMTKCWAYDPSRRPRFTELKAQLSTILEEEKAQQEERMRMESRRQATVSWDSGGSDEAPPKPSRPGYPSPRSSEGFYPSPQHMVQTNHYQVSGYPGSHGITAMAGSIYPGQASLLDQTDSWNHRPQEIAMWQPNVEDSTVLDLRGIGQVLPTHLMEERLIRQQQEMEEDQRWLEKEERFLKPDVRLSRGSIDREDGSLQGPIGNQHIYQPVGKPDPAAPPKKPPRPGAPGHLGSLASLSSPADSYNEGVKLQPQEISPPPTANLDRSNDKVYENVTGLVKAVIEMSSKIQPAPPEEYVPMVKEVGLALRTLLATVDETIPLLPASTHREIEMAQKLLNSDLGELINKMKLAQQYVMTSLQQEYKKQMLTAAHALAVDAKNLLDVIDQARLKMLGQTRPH
Assay [4] relates to Fibrinogen (Alexa647-labelled). The assay can be described thus: fibrinogen binders on compound microarrays, profiling panel, artefact control for SMM control-protein annotation, biochemical, small-molecule microarray, 635/667 nm fluorescence (AID 1131).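 Further: z-score merges 667 nm fluorescence with per-spot signal-to-noise over triplicate slides.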 The following applies: fibrinogen-A647 binding fluorescence, higher = more signal.
The target in assay [5] is Follistatin (Homo sapiens) (UniProt P19883). The assay can be described thus: follistatin binders on small-molecule microarrays, primary screen, biochemical, small-molecule microarray, 635/667 nm fluorescence (AID 1132). The note with it: FST binding, 635 nm fluorescence, higher = more signal.
Follistatin (Homo sapiens), sequence (P19883 whole entry, looked up): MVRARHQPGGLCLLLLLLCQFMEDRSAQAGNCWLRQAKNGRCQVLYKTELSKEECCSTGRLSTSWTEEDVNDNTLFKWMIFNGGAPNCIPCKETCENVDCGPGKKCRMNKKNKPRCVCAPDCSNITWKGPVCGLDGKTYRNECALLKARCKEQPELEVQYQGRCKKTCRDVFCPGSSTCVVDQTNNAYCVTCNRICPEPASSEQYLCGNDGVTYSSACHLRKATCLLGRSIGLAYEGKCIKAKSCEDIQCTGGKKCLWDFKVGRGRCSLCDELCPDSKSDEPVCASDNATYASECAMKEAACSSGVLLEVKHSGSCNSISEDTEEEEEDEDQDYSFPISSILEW
Assay [6] concerns the target Fibroblast growth factor 2 (Homo sapiens) (UniProt P09038). The assay can be described thus: FGF2 binders on small-molecule microarrays, primary screen, biochemical, small-molecule microarray, 635/667 nm fluorescence (AID 1133). The following applies: small-molecule microarray binding, FGF2, fluorescence 635/667; higher = more signal.
A short description of assay [7]: mitochondrial membrane potential change in A549 cells, profiling panel, cell-based, JC-1 fluorescence, basal, 24 h, 100 nL (AID 1138).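 Further: A549 lung adenocarcinoma cells under basal conditions with no added stimulus; test concentration not given here.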 The following applies: higher = more signal.
A further assay has as its system Lefty1. The assay can be described thus: Lefty1 binders on small-molecule microarrays, primary screen, biochemical, small-molecule microarray, 635/667 nm fluorescence (AID 1139). The note with it: small-molecule microarray binding, fluorescence 635/667; higher = more signal.
Assay [8] has as its system wheat germ agglutinin (Triticum aestivum), Alexa647-labelled. The assay can be described thus: wheat germ agglutinin binders on compound microarrays, profiling panel, artefact control for SMM control-protein annotation, biochemical, small-molecule microarray, 635/667 nm fluorescence (AID 1140).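 Further: score merges 667 nm feature emission with signal to noise over triplicate slides.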 The note with it: WGA-A647 binding, 635 nm fluorescence, higher = more signal.

Assay [9] addresses Luciferin 4-monooxygenase (Photinus pyralis) (UniProt P08659). The assay can be described thus: firefly luciferase enzyme inhibitors, primary screen, biochemical, luminescence, purified enzyme, 2006 set (AID 1141).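 Further: cell-free assay with purified firefly luciferase at 100 ng per well in PBS; test concentration not given here.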 The note with it: SteadyGlo luminescence, 30 min, higher = more signal, called active from +8 up or from −8 down.

Activity calls are given as the source filed them.

Fibroblast growth factor 2 (Homo sapiens), sequence (P09038 whole entry, looked up): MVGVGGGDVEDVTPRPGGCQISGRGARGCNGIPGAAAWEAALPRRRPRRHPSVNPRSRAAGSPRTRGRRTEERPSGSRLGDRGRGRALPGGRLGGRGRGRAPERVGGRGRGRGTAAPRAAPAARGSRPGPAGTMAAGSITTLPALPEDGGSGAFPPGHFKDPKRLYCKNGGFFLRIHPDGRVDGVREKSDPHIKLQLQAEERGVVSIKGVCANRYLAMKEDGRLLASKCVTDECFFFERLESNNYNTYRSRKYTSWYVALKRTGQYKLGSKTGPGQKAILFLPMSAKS
Luciferin 4-monooxygenase (Photinus pyralis), sequence (P08659 whole entry, looked up): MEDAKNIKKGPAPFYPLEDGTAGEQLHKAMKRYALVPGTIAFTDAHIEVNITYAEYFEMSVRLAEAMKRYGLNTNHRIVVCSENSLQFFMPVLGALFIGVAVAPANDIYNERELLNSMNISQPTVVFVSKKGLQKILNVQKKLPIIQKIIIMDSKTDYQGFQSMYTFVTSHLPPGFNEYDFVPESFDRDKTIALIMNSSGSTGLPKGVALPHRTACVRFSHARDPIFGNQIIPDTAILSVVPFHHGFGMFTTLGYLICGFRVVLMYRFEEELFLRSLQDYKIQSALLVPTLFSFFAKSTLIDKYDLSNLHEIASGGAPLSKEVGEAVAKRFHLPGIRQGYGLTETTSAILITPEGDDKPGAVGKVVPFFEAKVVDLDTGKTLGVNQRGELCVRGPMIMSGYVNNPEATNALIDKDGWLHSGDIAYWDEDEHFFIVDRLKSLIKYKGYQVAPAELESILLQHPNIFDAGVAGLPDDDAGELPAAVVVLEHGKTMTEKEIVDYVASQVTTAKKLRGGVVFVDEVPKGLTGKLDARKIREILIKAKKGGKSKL

Regarding `CN(C)C(=O)[C@@]1(Cc2ccccc2N=[N+]=[N-])N=C(c2ccc(OCCCO)cc2)O[C@H]1c1ccccc1`, the composite z-score in [1] was 1.78; in assay [2], 1.25; in [3], 0.235; in assay [4], 0.992; in assay [5] it was 1.15; in [6], 1.37. The composite z-score in the assay with Lefty1 is -0.442; in assay [8] it was 1.22. The results for the z-score in [7] and in [9] were -0.238 and -2.17 (inactive), respectively.
With `[N-]=[N+]=NCc1ccccc1C[C@@]1(C(=O)N2CCCCC2)N=C(c2ccc(OCCCO)cc2)O[C@@H]1c1ccccc1CN=[N+]=[N-]`, the composite z-score in assay [1] was -0.174; in assay [2], 1.18; in assay [3], 0.457; in [4] it was 1.02; in assay [5], 0.913; in assay [6], 0.74. Moreover, the values for the composite z-score (in the assay with Lefty1; in [8]) were -0.611 and 1.28, respectively. For the same molecule, the z-score in [7] was 0.342; in assay [9], -0.57 (inactive).
Take `O=C1N[C@@H](Cc2ccccc2)C(=O)N2[C@@H]1C[C@@H](C(=O)O)[C@H]2c1ccc(O)cc1`: the composite z-score in assay [1] was 2.01; in assay [2], -0.219; in [3], -0.11; in assay [4], 0.68; in [5] it was 1.35; in assay [6], 1.26. The values for the composite z-score (in the assay on Lefty1; in [8]) were 1.58 and 0.828, respectively. For the same molecule, the results for the z-score in assay [7] and in [9] were 0.0945 and -1.43 (inactive), respectively.
In the case of `Cc1ccc(N2C(=O)c3ccccc3[C@](C)(C(=O)NCc3ccccc3)[C@@H]2c2ccc(CO)cc2)nc1`, the composite z-score was 2.31 in assay [1]; -0.27 in assay [2]; 0.771 in assay [3]; -0.887 in assay [4]; 1.31 in assay [5]; 0.464 in assay [6]. For the same molecule, the composite z-score was -0.0828 with Lefty1 and 0.0023 in assay [8]. Also, the z-score is -0.425 in assay [7] and -1.1 (inactive) in assay [9].
As for `O=C1O[C@H](c2ccccc2)[C@H](c2ccccc2)N2[C@H]1[C@@H](C(=O)O)[C@]1(C(=O)Nc3ccc(C#CC4(O)CCCCCC4)cc31)[C@H]2c1ccc(O)cc1`, the composite z-score was 0.401 in [1]; 0.391 in assay [2]; 0.016 in assay [3]; -0.132 in assay [4]; -0.0848 in assay [5]; -0.201 in assay [6]. The composite z-score in the assay on Lefty1 was found to be 0.0963; in assay [8], 0.211. The z-score in [7] was -0.697; in [9], -0.828 (inactive).
As to `C=C(COC)C(=O)CC[C@H](OC(C)=O)c1ccc(OCCO)cc1`, the composite z-score is 0.943 in assay [1]; 0.0389 in assay [2]; -0.267 in [3]; -0.0148 in assay [4]; 1.51 in [5]; 1.43 in assay [6]. The values for the composite z-score (with Lefty1; in assay [8]) were 1.46 and 0.777, respectively. Further, the results for the z-score in [7] and in assay [9] were -0.686 and -0.574 (inactive), respectively.
Turning to `COCCOC(=O)N1C(=O)[C@@]2(c3cc(C#CCNC(N)=O)ccc31)[C@H](c1ccc(O)cc1)N1[C@H](c3ccccc3)[C@H](c3ccccc3)OC(=O)[C@H]1[C@@H]2C(N)=O`, the composite z-score in [1] is -0.685; in assay [2], -0.703; in [3], -0.529; in [4], -1.39; in [5], -1.91; in assay [6] it was -0.93. In addition, the composite z-score is -1.72 in the assay on Lefty1 and -1.18 in assay [8]. For the same molecule, the figures for the z-score in assay [7] and in assay [9] were 0.902 and -1.03 (inactive), respectively.
As to `O=C1C[C@@](C(=O)NCc2ccccc2)(c2ccc([N+](=O)[O-])cc2)[C@@H](c2ccc(CO)cc2I)N1CC12CC3CC(CC(C3)C1)C2`, the composite z-score amounted to 0.579 in assay [1]; 0.976 in assay [2]; 0.121 in assay [3]; 0.846 in assay [4]; 1.41 in assay [5]; 1.54 in assay [6]. In addition, the values for the composite z-score (in the assay on Lefty1; in assay [8]) were 1.52 and 1.07, respectively. Further, the z-score in assay [7] is -1.36; in assay [9] it was 1.34 (inactive).
As to `CN1C(=O)C2C=CC(C(O)c3cc(C(F)(F)F)cc(C(F)(F)F)c3)N(Nc3ccccc3)C2C1=O` (stereo not given), the composite z-score is 0.581 in assay [1]; 0.737 in [2]; 0.99 in assay [3]; -0.35 in [4]; -0.101 in assay [5]; -0.419 in assay [6]. In addition, the composite z-score in the assay on Lefty1 worked out at 0.302; in assay [8], 0.225. The z-score in assay [7] is 0.587; in assay [9], 0.787 (inactive).
Consider `CC(C)C(=C=CC[C@H](O)c1cccc(OCCO)c1)CCO`, for which the composite z-score was -0.0157 in assay [1]; -0.374 in [2]; 0.107 in assay [3]; -1 in assay [4]; 0.277 in assay [5]; 0.138 in assay [6]. For the same molecule, the composite z-score is 0.67 with Lefty1 and 0.108 in assay [8]. The values for the z-score in assay [7] and in assay [9] were 0.346 and 0.371 (inactive), respectively.
Regarding `C=C[C@@H](C)[C@@H](OC(=O)Nc1ccc(SC)cc1)c1ccc(OCCO)cc1`, the composite z-score is 1.51 in [1]; 1.21 in assay [2]; 0.462 in assay [3]; 0.719 in [4]; 0.0078 in assay [5]; 0.0877 in assay [6]. In addition, the composite z-score in the assay with Lefty1 came out at 0.191; in [8], 1.04. Besides, the figures for the z-score in assay [7] and in assay [9] were -1.64 and -4.2 (inactive), respectively.
Consider `COc1cc2c(cc1O)C(c1ccc(CN3CCCC3)cc1)N(C)CC2` (stereo not given), for which the composite z-score was -1.52 in assay [1]; -2.03 in assay [2]; -0.489 in [3]; 0.109 in assay [4]; -0.843 in assay [5]; -0.324 in [6]. Moreover, the composite z-score with Lefty1 is -1.17; in assay [8], 0.434. Also, the figures for the z-score in assay [7] and in assay [9] were 0.563 and -0.831 (inactive), respectively.
In the case of `[N-]=[N+]=NC[C@H](Cc1ccccc1)NC(=O)c1ccccc1`, the composite z-score was 0.568 in [1]; -0.165 in assay [2]; 0.161 in assay [3]; -0.0208 in [4]; -0.487 in [5]; -0.0599 in assay [6]. Further, the composite z-score in the assay with Lefty1 is -0.156; in assay [8] it was 0.736. For the same molecule, the results for the z-score in [7] and in assay [9] were 1.21 and -0.53 (inactive), respectively.
Regarding `CCOC(=O)C[C@H]1[C@H](OC(=O)c2cc3ccccc3oc2=O)[C@@H](NC(=O)c2ccc3ccccc3c2)c2cc(OCCCO)ccc2N1C(=O)Cc1ccc(OC)cc1`, the composite z-score in [1] is -0.017; in assay [2], 0.743; in [3] it was 0.307; in [4], 0.932; in [5], 0.911; in assay [6], 0.518. For the same molecule, the values for the composite z-score (in the assay on Lefty1; in [8]) were 0.631 and 0.664, respectively. Besides, the z-score in assay [7] was -0.167; in [9] it was 0.842 (inactive).
For the molecule `COc1ccc([Si](C)(C)[C@@H]2[C@@H](CCn3cc([C@H](O)c4ccccc4)nn3)O[C@]3(C(=O)N(Cc4cccc(N5C(=O)c6cccc7cccc5c67)c4)c4ccccc43)[C@H]2C)cc1`, the composite z-score in [1] is 0.195; in [2], -0.34; in [3], -0.426; in assay [4], -0.759; in assay [5] it was -0.0585; in assay [6], -0.758. Further, the composite z-score in the assay on Lefty1 was 0.199; in [8], -0.228. For the same molecule, the values for the z-score in [7] and in [9] were 0.794 and 0.148 (inactive), respectively.
